Bioassay records from PubChem.
ALDH1A1 inh = ALDH1A1 (human) enzyme inhibition; AID 1030; 220,000 compounds, 7.3% hits; Purified ALDH1A1, NADH fluorescence, propionaldehyde substrate; P00352; Potency, µM (doses to about 75.3 µM), for the others: at the highest dose activity, negative = inhibition, hits mostly inhibitors;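 note: potency is the fitted concentration of half-maximal effect; plate controls were no enzyme wells and a reference inhibitor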
Target sequence (P00352 whole entry, looked up): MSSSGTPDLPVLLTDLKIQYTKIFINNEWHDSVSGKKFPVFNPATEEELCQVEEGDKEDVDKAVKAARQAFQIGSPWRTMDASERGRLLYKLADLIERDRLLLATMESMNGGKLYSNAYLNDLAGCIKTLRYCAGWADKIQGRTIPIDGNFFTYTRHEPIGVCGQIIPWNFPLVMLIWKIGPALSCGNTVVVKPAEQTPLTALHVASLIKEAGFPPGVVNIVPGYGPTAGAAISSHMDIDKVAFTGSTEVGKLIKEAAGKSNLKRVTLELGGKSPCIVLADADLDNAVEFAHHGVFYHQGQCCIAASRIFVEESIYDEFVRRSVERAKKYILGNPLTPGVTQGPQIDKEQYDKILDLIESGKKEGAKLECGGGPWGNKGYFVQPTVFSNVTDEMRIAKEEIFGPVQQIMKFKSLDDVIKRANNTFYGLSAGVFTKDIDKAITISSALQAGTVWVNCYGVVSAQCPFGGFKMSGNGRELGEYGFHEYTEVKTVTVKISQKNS
ALOX12 inhib = inhibitors of human 12-lipoxygenase (ALOX12); P18054; purified 12-hLO, xylenol orange hydroperoxide absorbance; Potency, µM (series often up to 57.1 µM), without a hit: at the highest dose activity change, negative = inhibition, hits mostly inhibitors; 150,000 compounds, 0.12% hits; active = well fitted inhibition curve with a large enough effect; inconclusive = small, poorly fitted or top-dose-only effect; note: potency is the fitted concentration of half-maximal effect; nearly all actives have a fitted effect of over 55% in size
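Purified human 12hLO (150 nM), preincubated 15 min with compound, then 40 uM arachidonic acid for 30 min, room temperature, Hepes pH 7.0 with 0.01% Triton X-100. Hydroperoxide detected by ferrous iron/xylenol orange; 573/405 nm absorbance ratio gives reaction progress.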
HPGD inh = HPGD (human) dehydrogenase inhibition; purified HPGD, NADH fluorescence kinetic, PGE2 substrate; Potency, µM, inactives show at the top dose activity change, negative = inhibition, most hits filed as inhibitors; 150,000 compounds, 4.3% hits; AID 894; note: potency is the fitted concentration of half-maximal effect
Target sequence (P15428 whole entry, looked up): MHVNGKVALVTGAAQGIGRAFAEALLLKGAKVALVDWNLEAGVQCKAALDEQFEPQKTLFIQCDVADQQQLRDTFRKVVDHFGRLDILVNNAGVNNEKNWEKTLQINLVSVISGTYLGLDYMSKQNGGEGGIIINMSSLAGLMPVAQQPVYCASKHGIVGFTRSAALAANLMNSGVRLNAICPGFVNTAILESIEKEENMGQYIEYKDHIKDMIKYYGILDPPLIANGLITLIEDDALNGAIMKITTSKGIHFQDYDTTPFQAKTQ
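NADH formation kinetics: reaction with 30 uM PGE2 and 1 mM NAD+ (final), 20 nM enzyme, Tris-HCl pH 8 with Tween 20, after 15 min compound preincubation at room temperature. Fluorescence change, last versus first of five reads.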
LMNA splice mod = LMNA splicing modulation | HeLa LMNA splicing GFP/RFP minigene ratio, 48 h | Potency, µM (titrated, usually from 46.1 µM), inactives show at the highest dose ratio change, negative = inhibition, usual class: inhibitors | 200,000 compounds, 0.01% hits; active = well fitted inhibition curve with a large enough effect in the signal ratio, with a control signal flat, not every such curve was filed as active; inconclusive = small, poorly fitted or top-dose-only effect, or effect the other way, or a change in a side signal; the % refers to the signal ratio; note: potency is the fitted concentration of half-maximal effect
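S3 HeLa cells stably expressing lamin A-EGFP splicing minigene plus DsRed2, 600 cells/well, 48 h compound exposure at 37C. Laser-scanning cytometry; analysed as GFP (500-530 nm)/RFP (575-640 nm) total intensity ratio; 0.5% DMSO vehicle.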
PNC inhibitor = blocks assembly of the perinucleolar compartment; 140,000 compounds, 3.1% hits; activity change (PNC), negative = inhibition, % at 10 µM; PC3M PTB-GFP, PNC prevalence imaging, 16 h; hits give low values;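 active = readout at or below -70, meaning at least 70% loss of cells showing the perinucleolar compartment, a nuclear body marking cancer cells; inconclusive = readout between -30 and a set limit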;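 note: plate controls were DMSO wells for no effect and camptothecin positive control wells for full effect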
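PC3M cells stably expressing PTB-GFP, 750–1000 cells/well, treated 16 h at 37 °C with compound (23 nl of library stock), in duplicate. After paraformaldehyde fixation and Hoechst stain, imaged at 20x; PNC prevalence scored by image analysis.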
Starred values were filed as active, the others as inactive; [ ] = another dose, or the depositor's remark. An excerpt weighted towards active compounds, which were near 10% of everything screened. Unless noted, calls come from the whole dose curve; as a rule, active = well fitted inhibition curve with a large enough effect (not every such curve was filed as active); inconclusive = small, poorly fitted or top-dose-only effect, or another doubt; inactive = no such curve, though single readings can be large or run the other way. Unless noted, % is set by controls: 0 for no effect and ±100 for the full control effect.

Results for C[N+](C)(CCCOc1ccccc1)c1ccccc1 ?
ALDH1A1 inh: -8.0%[20.9 µM]; ALOX12 inhib: -0.2%[25.6 µM]; HPGD inh: 0.2%; LMNA splice mod: inconclusive

What do the screens show for `O=C1c2cccnc2C(Nc2ccc(Br)cc2)N1Cc1cccs1` (stereo unspecified)?
ALDH1A1 inh: 6.31µM*; LMNA splice mod: 9.3%[9.22 µM]

How did Cc1ccc(NC(=O)CCl)c(C)c1 do in these assays?
ALDH1A1 inh: 0.282µM*

Results for O=C1CS/C(=N/N=C/c2ccccc2)N1Cc1ccco1 ?
ALDH1A1 inh: 11.2µM*

Results for Cc1ccc(S(=O)(=O)NNc2ccccc2)c(C)c1 ?
ALDH1A1 inh: 7.08µM*; ALOX12 inhib: inconclusive; HPGD inh: 8.91µM*; LMNA splice mod: -15.7%; PNC inhibitor: inconclusive

How did COC(=O)[C@@H](NC(=O)N1CCc2nc(-c3ccc(OC)cc3C)c3c(c2C1)CO[C@@H](c1ccccc1)C3)C(C)C do in these assays?
ALDH1A1 inh: inconclusive; ALOX12 inhib: -1.4%[11.4 µM]; HPGD inh: -7.9%; LMNA splice mod: inconclusive

What do the screens show for `CCCSc1nc2c(c(=O)[nH]c(=O)n2C)n1Cc1ccc(C)cc1`?
ALDH1A1 inh: 3.6%; ALOX12 inhib: -6.1%; HPGD inh: -7.1%; LMNA splice mod: 9.3%; PNC inhibitor: inconclusive

What do the screens show for `CS(=O)(=O)N(Cc1ccc(C(=O)NN=C2CCCCCC2)cc1)c1ccccc1`?
ALDH1A1 inh: 15.8µM*; ALOX12 inhib: -3.7%; HPGD inh: -9.9%; LMNA splice mod: -13.1%; PNC inhibitor: 8.8

How did CCOC(=O)C1CCN(CCC(=O)Nc2ccc(C)c(C)c2)CC1 do in these assays?
ALDH1A1 inh: 2.5%; LMNA splice mod: inconclusive

What do the screens show for `COC(=O)c1ccc(NC(=S)NCCC2=CCCCC2)cc1`?
ALDH1A1 inh: inconclusive; ALOX12 inhib: -25.8%; HPGD inh: -15.7%; LMNA splice mod: -9.2%[0.0737 µM]; PNC inhibitor: inconclusive

Results for COc1ccc(-n2c(SCC(=O)NCC3CCCO3)nc3ccccc32)cc1 (stereo unspecified) ?
ALDH1A1 inh: inconclusive; ALOX12 inhib: -1.9%; HPGD inh: 10µM*; LMNA splice mod: 7.5%; PNC inhibitor: 5.4

Results for CSCC[C@H](NC(=O)[C@H](Cc1ccccc1)NC[C@@H](NC[C@@H](N)CS)C(C)C)C(=O)O ?
ALDH1A1 inh: -10.5%

What do the screens show for `O=C(N/N=C/c1ccc2c(c1)OCO2)c1cc(-c2ccncc2)nc2ccccc12`?
ALDH1A1 inh: 1.8%; ALOX12 inhib: -1.0%; HPGD inh: 28.2µM*; LMNA splice mod: inconclusive; PNC inhibitor: -21.1

Results for COc1ccc(NC(=O)CSc2nnc(-c3ccccc3)n2Cc2ccco2)c(OC)c1 ?
ALDH1A1 inh: inconclusive; ALOX12 inhib: -3.7%; HPGD inh: -12.1%; LMNA splice mod: -5.0%; PNC inhibitor: 15.6

Results for CN(C)c1nc(-c2ccoc2)nc2ccccc12 ?
ALDH1A1 inh: -10.3%; ALOX12 inhib: -3.9%; HPGD inh: -1.4%; LMNA splice mod: -7.4%

What do the screens show for `CC(C)C[C@@H](CC(=O)N[C@H](CC(=O)N[C@@H]1CCCC[C@H]1C(=O)N[C@H](CC(=O)N[C@@H](CCC(=O)O)CC(=O)O)Cc1c[nH]c2ccccc12)C(C)C)NC(=O)[C@@H]1CCCC[C@H]1N`?
ALDH1A1 inh: -0.5%; ALOX12 inhib: -4.0%; HPGD inh: -4.7%

How did CCCn1c2ccccc2c2cnn(CC(=O)NCC3CCN(Cc4ccccc4C)CC3)c(=O)c21 do in these assays?
LMNA splice mod: -8.4%[46 µM]

How did Cc1ccccc1OCC(=O)N(Cc1ccc(N(C)C)cc1)C1CCS(=O)(=O)C1 (stereo unspecified) do in these assays?
ALDH1A1 inh: 11.2µM*; ALOX12 inhib: 3.9%; HPGD inh: -3.1%; LMNA splice mod: 7.6%; PNC inhibitor: -10.2

Results for CC(=O)c1ccc(NC(=O)CN2CCN(c3ncccn3)CC2)cc1 ?
ALDH1A1 inh: 8.91µM*; ALOX12 inhib: -13.6%; HPGD inh: -4.5%; LMNA splice mod: 8.9%; PNC inhibitor: 18.3

Results for O=C(c1cc(C2CC2)on1)N1CCN(c2ccccc2)CC1 ?
ALDH1A1 inh: 28.2µM*; ALOX12 inhib: -7.5%; HPGD inh: -23.8%; LMNA splice mod: 10.8%; PNC inhibitor: 9.7

What do the screens show for `CCOc1ccc(-n2c(/C=C/c3cccc(F)c3)nc3cc(OC)c(OC)cc3c2=O)cc1`?
LMNA splice mod: -3.2%[46 µM]

How did COc1ccc2nc(SCC(=O)Nc3cc(C)on3)[nH]c2c1 do in these assays?
ALDH1A1 inh: -5.3%; ALOX12 inhib: 4.5%; HPGD inh: -11.3%; LMNA splice mod: -6.2%; PNC inhibitor: -97.1*

How did COc1cccc(-c2cn3c(n2)sc2cc(C(=O)NCc4ccccc4F)ccc23)c1 do in these assays?
LMNA splice mod: 12.5%[46 µM]

What do the screens show for `O=C1c2ccccc2C(=O)c2c1ccc1c(=O)n(C3CCCCC3)[nH]c21`?
ALDH1A1 inh: -10.9%; ALOX12 inhib: 0.5%; HPGD inh: 14.1µM*; LMNA splice mod: inconclusive; PNC inhibitor: 6.7

What do the screens show for `O=C(Nc1cccc(C(F)(F)F)c1)N1CCC(CN2CCCCCC2)CC1`?
LMNA splice mod: 9.3%[46 µM]

What do the screens show for `COC(=O)/C=C/S(=O)(=O)c1ccc(NC(C)=O)cc1`?
ALDH1A1 inh: 0.316µM*; ALOX12 inhib: -10.1%; HPGD inh: -4.7%; LMNA splice mod: inconclusive; PNC inhibitor: -7.2

How did CCN(CC)CCn1c(-c2ccccc2)nc2c(N3CCOCC3)nc(C)nc21 do in these assays?
ALDH1A1 inh: inconclusive; ALOX12 inhib: -0.1%; HPGD inh: inconclusive

What do the screens show for `O=C(C1CCN(C2CC(=O)N(c3cccc(Cl)c3)C2=O)CC1)N1CCCCCC1` (stereo unspecified)?
ALDH1A1 inh: 20µM*; ALOX12 inhib: -2.1%; HPGD inh: -10.3%; LMNA splice mod: -4.8%; PNC inhibitor: -24.5

How did Cc1cc(C(=O)NCc2cccs2)c(C)o1 do in these assays?
ALDH1A1 inh: -9.5%; ALOX12 inhib: -3.5%; HPGD inh: 15.8µM*; LMNA splice mod: 19.8%; PNC inhibitor: 14.6

What do the screens show for `c1ccc(C[n+]2c(-c3ccccc3)csc2Nc2ccccc2)cc1`?
ALDH1A1 inh: inconclusive; ALOX12 inhib: -5.0%; HPGD inh: -16.0%; LMNA splice mod: inconclusive; PNC inhibitor: -6.8

Results for Clc1ccccc1OCCSc1nnc(-c2cccs2)o1 ?
LMNA splice mod: -7.8%[46 µM]

How did COc1ccc(OCC(=O)Nc2nnc3n2CCS3)cc1 do in these assays?
LMNA splice mod: 20.7%[46 µM]

How did Cc1ccc(/C=C(\CCC(=O)O)c2nc3ccccc3s2)cc1[N+](=O)[O-] do in these assays?
ALDH1A1 inh: inconclusive; ALOX12 inhib: -2.8%; HPGD inh: -8.4%; LMNA splice mod: -9.3%; PNC inhibitor: inconclusive

What do the screens show for `CCn1cc(C(=O)N2CCN(c3ccc(OC)cc3)CC2)c(=O)c2cc(S(=O)(=O)N3CCCCC3)ccc21`?
ALDH1A1 inh: 11.2µM*; LMNA splice mod: inconclusive

Results for CCCCC(=O)NC(=S)NNS(=O)(=O)c1ccccc1 ?
ALDH1A1 inh: 8.91µM*; ALOX12 inhib: -2.9%; HPGD inh: 20µM*; LMNA splice mod: -5.0%; PNC inhibitor: -27.4

What do the screens show for `CC(C)NC(=O)C1CCCN(S(=O)(=O)c2ccc3c(ccn3C)c2)C1` (stereo unspecified)?
LMNA splice mod: 2.8%[46 µM]
